KB-3-1 cytotox = kills parental KB-3-1 adenocarcinoma cells. KB-3-1 viability, CellTiter-Glo ATP luminescence, 72 h. Potency, µM (doses to about 46.1 µM), hits mostly cytotoxic. actives 1.4% (n = 400,000); further: potency means the concentration at half of the fitted maximal effect; on the % scale 0 is the no-effect control and ±100 the full control effect; nearly all actives have a fitted effect of over 60% in size
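KB-3-1 parental drug-naive adenocarcinoma cells in DMEM/10% FBS, incubated 72 h at 37 C with pin-transferred compounds across a concentration series. Viability by CellTiter-Glo luminescence; concentration-response curves fitted after normalization.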
hERG WT inh = blocks the wildtype human KCNH2 potassium channel; U2OS, BacMam KCNH2, thallium flux FluxOr; active compounds read low; activity change, % at 1.84 µM; actives 0.37% (n = 340,000); AID 720551;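 active means maximum activity change below -70%; inconclusive means maximum activity change between -70% and -50%; inactive means maximum activity change above -50%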; further: on the % scale 0 is the no-effect control and ±100 the full control effect
Target sequence (Q12809 whole entry, looked up): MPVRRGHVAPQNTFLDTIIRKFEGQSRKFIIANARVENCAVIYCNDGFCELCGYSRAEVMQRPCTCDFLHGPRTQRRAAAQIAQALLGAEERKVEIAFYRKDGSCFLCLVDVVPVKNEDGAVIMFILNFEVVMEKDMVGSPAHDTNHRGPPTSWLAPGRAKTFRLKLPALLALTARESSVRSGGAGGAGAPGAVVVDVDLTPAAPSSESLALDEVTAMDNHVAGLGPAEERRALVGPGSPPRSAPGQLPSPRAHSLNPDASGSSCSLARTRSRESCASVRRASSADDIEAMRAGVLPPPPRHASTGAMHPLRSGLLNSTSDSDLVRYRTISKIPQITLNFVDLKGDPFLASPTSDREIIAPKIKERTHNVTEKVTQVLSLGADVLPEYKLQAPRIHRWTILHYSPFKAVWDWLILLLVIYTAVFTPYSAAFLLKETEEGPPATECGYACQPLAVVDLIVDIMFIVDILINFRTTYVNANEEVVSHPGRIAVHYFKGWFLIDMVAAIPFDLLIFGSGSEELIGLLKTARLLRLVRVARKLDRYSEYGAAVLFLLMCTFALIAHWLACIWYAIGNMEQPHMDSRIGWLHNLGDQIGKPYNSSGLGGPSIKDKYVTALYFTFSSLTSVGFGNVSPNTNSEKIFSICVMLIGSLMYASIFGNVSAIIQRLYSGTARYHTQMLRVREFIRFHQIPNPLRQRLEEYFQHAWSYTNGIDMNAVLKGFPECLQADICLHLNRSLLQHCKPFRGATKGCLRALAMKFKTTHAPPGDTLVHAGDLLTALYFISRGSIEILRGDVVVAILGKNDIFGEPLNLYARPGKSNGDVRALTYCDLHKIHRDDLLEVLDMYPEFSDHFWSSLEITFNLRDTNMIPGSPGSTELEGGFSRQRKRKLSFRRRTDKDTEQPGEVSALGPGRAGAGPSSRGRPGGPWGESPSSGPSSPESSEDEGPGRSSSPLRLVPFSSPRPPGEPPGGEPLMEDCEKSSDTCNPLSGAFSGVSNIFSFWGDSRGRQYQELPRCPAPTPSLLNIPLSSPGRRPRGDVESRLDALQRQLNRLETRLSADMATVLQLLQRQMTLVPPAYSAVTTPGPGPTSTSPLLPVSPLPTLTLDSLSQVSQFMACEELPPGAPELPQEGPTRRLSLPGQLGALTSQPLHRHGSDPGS
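U2OS cells transduced with wild-type KCNH2 virus are loaded with FluxOr dye for 45 min, and thallium flux is measured in kinetic reads before and after stimulation buffer. Rate constants are normalized to DMSO controls.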
KCNH2 3.1 block = KCNH2 3.1 (human) potassium channel inhibition; U2OS KCNH2 3.1, thallium flux FluxOr; active compounds read low; activity change, % (tested at about 1.8 µM); actives 0.95% (n = 340,000); AID 720553;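 active means maximum activity change below -70%; inconclusive means maximum activity change from -70% to -50%; inactive means maximum activity change above -50%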;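 further: thallium influx rate constant from kinetic fluorescence after stimulation buffer; on the % scale 0 is the no-effect control and ±100 the full control effect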
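Channel expression came from 3.1 mutant virus (1.77 x 10^8 /mL) applied to suspended U2OS cells for 4 h. Flux was tracked with FluxOr dye plus Red40 quencher, and kinetic rate constants normalized to controls.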
KB-V1 MDR tox = KB-V1 MDR subline cytotoxicity; KB-V1 MDR cells viability, CellTiter-Glo, 72 h; Potency, µM (top dose mostly 46.1 µM), usual class: cytotoxic; actives 3.4% (n = 400,000); further: potency means the concentration at half of the fitted maximal effect; on the % scale 0 is the no-effect control and ±100 the full control effect; nearly all actives have a fitted effect of over 60% in size
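Cytotoxicity via CellTiter-Glo luminescence after 72 h compound exposure at 37 degrees C. Cells: drug-selected KB-V1 line, DMEM phenol-red free plus 10% FBS. Compounds tested at multiple concentrations; normalized data fitted to concentration-effect curves.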
MCF10A rerep = inducers of DNA re-replication in MCF 10A breast cells | MCF 10A DNA re-replication, Hoechst nuclear intensity, 48 h | Potency, µM (titrated, usually from 46.1 µM), inactives show at the highest dose activity, positive = re-replication, hits mostly activators | actives 2.9% (n = 350,000) | AID 624296; further: potency means the concentration at half of the fitted maximal effect; % of control where 0% means no effect; nearly all actives have a fitted effect of over 50% in size
SW480 rerep = induces DNA re-replication in SW480 colon adenocarcinoma cells | Potency, µM (top dose mostly 46.1 µM), for the others: at the top dose re-replication activation, usual class: activators | SW480 DNA re-replication, Hoechst DNA content imaging, 48 h | actives 1.8% (n = 340,000); further: potency means the concentration at half of the fitted maximal effect; % of control where 0% means no effect; nearly all actives have a fitted effect of over 55% in size
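SW480 cells exposed to compounds for 48 hr at 37 C, 5% CO2, then Hoechst-stained 40 min. Nuclear DNA content imaged by fluorescence scanning (405 nm excitation, 500-530 nm emission); re-replication scored as increased high-intensity nuclei.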
* marks the source's active call; other numbers are inactive results; i = inactive; ? = inconclusive; . = not tested or not shown; ! = not active in a repeat. Rows were chosen to be rich in hits. Some 7.6% of all compounds tested hit in one or more screens of this group. Unless noted, the call rests on the fitted dose curve; in most records, active means well fitted curve in the direction sought with a large enough effect; inconclusive means small, poorly fitted or top-dose-only effect, or another doubt; inactive means no such curve, though single readings can be large; an effect the other way counts as inactive or inconclusive.

SMILES | KB-3-1 cytotox | hERG WT inh | KCNH2 3.1 block | KB-V1 MDR tox | MCF10A rerep | SW480 rerep
COc1cc(C(=O)N2CCN(S(=O)(=O)c3ccc(F)cc3)CC2)cc(OC)c1OC | i | -0.2 | -9.0 | 20.6µM* | 8.7% | 2.6%
CC(=O)Nc1cc(-c2cccnc2)cn2c(-c3ccc(F)cc3)cnc12 | i | . | . | i | . | .
Cn1c(SCC(=O)O)nnc1-c1ccc(NC(=O)c2ccc(Cl)c(Cl)c2)cc1 | i | -127.3* | -16.3 | i | -15.6% | -8.4%
O=C1C=CC2(C=C1)O[C@H](Cc1ccccc1)[C@@H](Cc1ccccc1)O2 | ? | 20.1 | . | 16.4µM* | ? | 0.92µM*
CN(C)c1ccc(C(c2ccc(N(C)C)cc2)C(O)c2ccccc2)cc1 (centres undefined) | i | 28.1 | . | 16.4µM* | 22.7% | -2.5%
Cc1cc(C(=O)N/N=C/c2ccc(Cl)c([N+](=O)[O-])c2)c(C)n1-c1ccc(F)cc1 | 5.8µM* | 0.8 | -43.2 | ? | 11.6µM* | 16.9%
Cc1noc(C)c1C(=O)Nc1nc(-c2cc(F)ccc2F)cs1 | i | -0.9 | -134.9* | i | ? | -34.2%
CCCCCc1c(-c2ccc(F)cc2)ncn1CCc1ccccc1OC | 18.4µM* | . | . | 11.6µM* | . | .
CCc1ccc2nc(N(CCCN(C)C)C(=O)c3ccc(S(=O)(=O)N(C)C4CCCCC4)cc3)sc2c1 | ? | -45.3 | -71.9* | i | 18.4µM* | ?
Clc1ccc(-c2nnc(Sc3nc4ccccc4o3)c3ccccc23)cc1 | ? | 2.4 | -1.2 | i | ? | -3.5%
O=C1CCC[C@@H]2[C@@H](Cc3ccccc3)[C@@H](Nc3ccccc3)C[C@@H]3CCN1[C@@H]32 | i | . | . | ? | . | .
COC(=O)c1ccc(N2CCCCC2)c(N)c1 | i | 4.2 | -5.2 | i | 5.8% | -3.5%
COc1ccc(/C=C2\C(=O)NCC(=O)N2C)cc1 | i | 1.7 | -19.4 | i | -4.6% | 2.4%
CCCCCCCCCCOC(=O)Cn1c(COc2ccc(OC)cc2)[n+](C)c2ccccc21 | 20.6µM*! | -116.4*! | -93.4*! | i | 6.51µM*! | ?
O=C(Nc1ccc(F)cc1)Nc1ccccc1NS(=O)(=O)c1cccs1 | i | -0.8 | 21.9 | i | 7.3% | 4.0%
Cc1ccc2nsnc2c1S(=O)(=O)N1CCOCC1 | i | -25.0 | -1.7 | ? | -0.1% | -4.9%
COc1ccc(Cl)cc1S(=O)(=O)N1CCN(C(=O)c2cc(OC)c(OC)c(OC)c2)CC1 | i | 11.4 | 0.0 | i | 2.4% | -0.4%
O=C(NN=C1CCCCCC1)c1cc(-c2ccccc2)nc2ccccc12 | ? | -2.6 | 0.6 | i | 16.4µM* | 5.1%
Cc1c(Cl)cccc1-n1ncc(C(=O)N2CCc3ccccc3C2)c1C1CCN(C(=O)OC(C)(C)C)CC1 | i | . | . | ? | . | .
CCN(CC)c1ccc(NC(=O)c2sc3ccccc3c2Cl)cc1 | i | . | . | i | . | .
COc1cc(N)c(Cc2nccc3cc(OC)c(OC)cc23)cc1OC | i | 8.9 | 18.8 | i | -8.5% | 7.1%
CCSc1nc2ccccc2c(=O)n1C1CCOC(C)(C)C1 (centres undefined) | i | -2.8 | -90.8* | i | ? | 1.5%
O=C(Nc1cccc2c1CCCC2)c1ccccc1Cl | i | -8.7 | 0.6 | i | 5.9% | -0.8%
O=C1CC(N2CCN(c3ccccc3)CC2)C(=O)N1c1cccc(Cl)c1 (centres undefined) | i | -4.1 | -6.0 | i | -9.2% | -4.4%
CN(C)c1ccc(C=c2c3ccccc3n3c2cc(-c2ccccc2)[n+]3C)cc1 | ? | 2.9 | 14.6 | 16.4µM* | -9.0% | ?
SMILES | KB-3-1 cytotox | hERG WT inh | KCNH2 3.1 block | KB-V1 MDR tox | MCF10A rerep | SW480 rerep
Cn1c2ccccc2c2cc(/C=N/NC(=O)c3ccc(O)cc3O)ccc21 | ? | 5.0 | -14.1 | i | 140.0% | ?
COc1ccc(C2CC(c3cccc(Br)c3)=NN2c2ccc(S(N)(=O)=O)cc2)cc1 (centres undefined) | ? | -7.3 | -6.2 | ? | ? | ?
Cc1ccc(OCC(=O)Nc2cc(-c3nn4c(C)nnc4s3)ccc2C)cc1 | 18.4µM* | 1.5 | 5.7 | ? | -4.3% | -9.2%
O=C(Nc1ccccc1Cl)C1CCCN(c2ncnc3c2nc2n3CCCCC2)C1 (centres undefined) | i | -0.9 | 13.1 | 7.31µM* | ? | 9.4%
COc1ccc(C(=O)Nc2ccc(Cn3ccnc3)cc2)cc1OC | ? | -2.9 | 9.0 | ? | ? | 2.9%
Oc1c(Br)cc(C=Nc2ccc3nc(-c4ccccc4)[nH]c3c2)c(O)c1Br | i | -12.9 | -6.3 | i | 20.6µM* | ?
Cn1nc([N+](=O)[O-])nc1S(C)(=O)=O | ? | -5.0 | -5.7 | ? | 5.8µM* | 9.2µM*
CCC1(C)CC(=O)c2c(ccc3oc(C(=O)NCc4ccccc4)c(C)c23)O1 (centres undefined) | i | . | . | i | . | .
CCOc1cc(N2CCOCC2)c(OCC)cc1NC(=O)[C@H](C)NC(=O)c1ccco1 | i | -1.7 | -13.1 | i | -1.6% | -15.9%
CCOC(=O)C1(Cc2cccc(OC)c2)CCN(Cc2ccc(OC)c(OC)c2)CC1 | i | 18.4 | -70.1* | i | ? | ?
O=C(NCC(c1ccco1)S(=O)(=O)c1cccs1)c1ccccc1F (centres undefined) | i | . | . | i | . | .
COc1cc(CNC(C)C)c(Br)cc1OC1CCCC1 | i | -4.9 | -43.2 | i | 18.0% | 1.7%
CCOc1c(Cl)cc(CNC(C)(C)CC(C)(C)C)cc1OC | ? | 3.8 | -2.6 | ? | 8.2µM* | 4.1%
O=C(NCCN1CCN(c2cccc(Cl)c2)CC1)c1ccc(CSc2nc3ccncc3[nH]2)cc1 | ? | 10.6 | . | i | 18.4µM* | 15.5%
CCc1ccccc1NC(=O)CNC(=O)c1cccc(S(=O)(=O)N2CCN(Cc3ccccc3)CC2)c1 | ? | -2.8 | -11.1 | 16.4µM* | 7.7% | 5.4%
Nc1c(C(=O)NCc2ccc(F)cc2)c2nc3ccccc3nc2n1CCCN1CCOCC1 | ? | 1.5 | 6.3 | ? | ? | 3.66µM*
C=CCN=c1scc(-c2ccccc2)n1/N=C/c1ccccn1 | 1.46µM*! | 2.5 | -9.7 | 7.31µM*! | ? | ?
CCCN1CCC(=O)N([C@H](CSc2ccc(C)cc2)CC(C)C)CC1 | i | . | . | ? | -1.4% | -0.1%
COc1ccc(-c2cc(C(=O)c3c(N)n(C)c(=O)n(C)c3=O)c3ccccc3n2)cc1 | i | 1.3 | -0.7 | ? | 2.9% | 29.2%
O=C(CCN1CCOCC1)c1ccc(Br)cc1 | i | -16.5 | -4.6 | i | 9.2µM* | ?

Bioassay records (PubChem BioAssay)
